# Test results from PubChem BioAssay (NCI).
# Several values for one entry are separate records, joined by “and”; a condition that tells them apart may be missing. Equal values may be shown once. Compounds without any hit were thinned out: in the full panel of roughly 79,000, 15% have a hit. A number with no mark means an inactive call. Activity calls are given as the source filed them. Cut-off read from the data, not from the text of the source: active = growth inhibition above about 70%; inactive = the rest.
# Assay: NCI Yeast Anticancer Drug Screen. Data for the rad18 strain (AID 177)
# Settings: S. cerevisiae rad18 mutant growth inhibition, stronger effect = higher value
# Protocol: Growth inhibition of yeast strains with defined genetic alterations is measured as a screen for potential anti-cancer activity. Selected strains with alterations in DNA damage repair or cell cycle control were exposed to compounds and growth inhibition was measured relative to vehicle treated controls. The strain used in this assay is rad18
SMILES,growth inhibition (at 1.2 µM),growth inhibition (at 3.7 µM),growth inhibition (at 11.0 µM),growth inhibition (at 33.0 µM),growth inhibition (at 100.0 µM)
Oc1ccc(Cl)cc1Cc1ccccc1,-71%,-30%,54%,95% (active),97% (active)
COc1ccc([N+]2=NC(c3ccc([N+](=O)[O-])cc3)=NN(c3ccccc3)C2)cc1,-8% and -5%,-2% and -3%,12% and 15%,34% and 33%,90% (active) and 87% (active)
OCC(O)C(O)CO (stereo not given) (tested in a mixture with another compound),-4%,-3%,-2%,-2%,1%
CC1(Cl)CC(C)(/C=C/Cl)C(Cl)CC1Cl (stereo not given),5%,5%,12%,30%,48%
Cc1ccc2c(c1)C1(C)c3cc(C)ccc3SP1S2 (stereo not given),8%,-3%,7%,27%,52%
Nc1nc(-c2ccccc2)c(-c2ccccc2)[se]1,5%,8%,6%,15%,51%
CCC1(O)C(=O)OCc2c1cc1n(c2=O)Cc2cc3ccccc3nc2-1 (stereo not given),-6%,15%,21%,4%,7%
CSc1ccccc1[As](C)C,8%,43%,92% (active),99% (active),99% (active)
